# A number with no mark means an inactive call.
# Test system: Vero E6 infected with SARS-CoV-2
# Assay: inhibition of SARS-CoV-2 cytopathic effect; higher = more antiviral protection, active = above 15
# Details: 48 h
SMILES,inhibition of SARS-CoV-2 cytopathic effect (1 nM) [%],inhibition of SARS-CoV-2 cytopathic effect (8.33 nM) [%],inhibition of SARS-CoV-2 cytopathic effect (100 nM) [%],inhibition of SARS-CoV-2 cytopathic effect (833.33 nM) [%],inhibition of SARS-CoV-2 cytopathic effect (10000 nM)
C[C@H](NCc1ccc(OCc2cccc(F)c2)cc1)C(N)=O [safinamide],4.62,5.34,2.52,0.07,-0.48%
C[C@]12CC[C@H](O)CC1=CC[C@@H]1[C@@H]2CC[C@]2(C)C(=O)CC[C@@H]12,1.25,0.45,0.19,5.63,1.12%
COC(=O)c1ccc2c(c1)NC(=O)/C2=C(\Nc1ccc(N(C)C(=O)CN2CCN(C)CC2)cc1)c1ccccc1 [nintedanib],-1.36,-3,-0.71,0.19,0%
CC(=O)Nc1ccccc1 [acetanilide],-1.3,2.8,1.67,1.23,0.69%
Cc1nn(-c2ccccc2)c(C)c1/C=N/N1CCN(Cc2ccccc2)CC1,-4.74,0.23,-0.84,-0.98,-0.87%
OCC(Br)(Br)Br [tribromoethanol],3.45,0.33,2.81,4.01,1.49%
CCCCCCCCCCCC(=O)N(CCO)CCO [lauric-diethanolamide],1.82,1.8,-1.44,1.01,-2.1%
N#Cc1cc(F)cc(-c2nc(-c3ccc(F)cn3)no2)c1,0.6,2.48,1.15,-0.25,2.97%
COc1cc(NS(C)(=O)=O)ccc1Nc1c2ccccc2nc2ccccc12 [amsacrine],-2.31,1.72,-0.21,-6.01,-5.76%
CN1CCC(=C2c3ccccc3CC(=O)c3sccc32)CC1 [ketotifen],1.19,4.8,2.53,1.27,-3.64%
CCCCOC(=O)c1ccc(N)cc1 [butamben],3.03,2.87,2.37,6.53,2.78%
CCCCCCCCCCCCCCCC[n+]1ccn(Cc2ccccc2)c1C,-1.36,0.51,0.65,-4.4,-20.9%
O=C(CN1CCNCC1)NC1CCCCC1 [esaprazole],-1.96,-1.47,-0.45,-0.95,-1.46%
Nc1nnc(Sc2ncc([N+](=O)[O-])s2)s1,3.57,-1.18,-0.27,-2.43,-20.9%
Cc1cc2cc3c(C)cc(=O)oc3c(C)c2o1 [trioxsalen],1.96,2.74,0.65,3.62,-0.06%
CN(CC[C@@H](Oc1ccc(-c2ccccc2)cc1)c1ccc(F)cc1)CC(=O)O,0.18,1.55,0.56,0.79,0.89%
Clc1ccc2c(N3CCN(CCCN4CCN(c5ccnc6cc(Cl)ccc56)CC4)CC3)ccnc2c1 [piperaquine-phosphate],-0.04,1.25,-0.14,-1.37,-2.6%
CO[C@@]1(NC(=O)CSC[C@@H](N)C(=O)O)C(=O)N2C(C(=O)O)=C(CSc3nnnn3C)CS[C@@H]21 [cefminox],-0.91,0.78,-1.2,-1.63,1.75%
CC(Cc1cccc(C(F)(F)F)c1)NCCOC(=O)c1ccccc1 (stereo not given) [benfluorex],0.5,0.35,-0.24,-1.03,0.26%
CN[C@@H](C)C(=O)N[C@H](C(=O)N1CCC[C@H]1c1nc(C(=O)c2ccc(F)cc2)cs1)C1CCCCC1,1.96,2.97,0.97,-3.07,-4.24%

SMILES,inhibition of SARS-CoV-2 cytopathic effect (1 nM) [%],inhibition of SARS-CoV-2 cytopathic effect (8.33 nM) [%],inhibition of SARS-CoV-2 cytopathic effect (100 nM) [%],inhibition of SARS-CoV-2 cytopathic effect (833.33 nM) [%],inhibition of SARS-CoV-2 cytopathic effect (10000 nM)
CN1C[C@@H](NS(=O)(=O)N(C)C)C[C@@H]2c3cccc4c3c(cn4C)C[C@H]21 [mesulergine],-0.67,0.79,0.56,0.39,1.25%
CCc1cc(C(N)=S)ccn1 [ethionamide],-1.54,0.54,-0.38,-1.73,2.79%
CN1C(=O)N[C@H](Cc2c[nH]c3c(Cl)cccc23)C1=O [necrostatin-2],-3.13,-7.04,-6.01,-0.96,-5.96%
CC(C)C[C@H](NC(=O)[C@@H]1CCCN1)C(=O)NCC(N)=O [prolylleucylglycinamide],0.63,2.46,1.44,0.51,1.22%
Cc1ccc(S(=O)(=O)NC2c3ccccc3Oc3ccccc32)cc1,-5.59,-2.13,-2.17,-6.38,-2.38%
O=c1ccn([C@@H]2O[C@H](CO)[C@@H](O)[C@H]2O)c(=O)[nH]1 [uridine],0.24,0.14,0.2,-1.16,2.27%
CNC(=O)c1cccc(NC(=O)N2CCC(Oc3ccccc3Cl)CC2)c1,0.48,-3.23,-1.17,-2.36,-3.23%
COc1cc(C(C)=O)ccc1O [apocynin],0.03,-1.17,-2.23,-0.09,1.17%
O=C(O)COC(=O)Cc1ccccc1Nc1c(Cl)cccc1Cl [aceclofenac],0.39,0.9,0.17,-0.85,0.58%
COc1ccc(-c2ccc3cc(C(=O)O)ccc3c2)cc1C12CC3CC(CC(C3)C1)C2 [adapalene],-0.05,-0.29,2.4,2.31,3.12%
CCCOc1ccc2[nH]cc(C3=CCNCC3)c2n1,2.78,1.38,-1.41,2.78,-1.56%
COc1cc(/C=C/C(N)=O)cc(OC)c1OC [cintriamide],-2.6,1.17,-4.56,2.97,2.84%
O=C1NCCN1CCN1CCC(c2cn(-c3ccc(F)cc3)c3ccc(Cl)cc23)CC1 [sertindole],-2.53,-4.63,-2.36,-5.98,-11.3%
CC1(C)CCC(C)(C)c2cc(Cn3cccn3)c(/C=C/c3ccc(C(=O)O)cc3)cc21 [palovarotene],3.77,1.22,1.2,0.58,2.48%
N#Cc1cc2c(OCC(O)CN3CCN(C(c4ccccc4)c4ccccc4)CC3)cccc2[nH]1 (stereo not given),0.5,-0.23,0.3,4.21,-2.26%
COc1cc(/C=C/C(=O)CC(=O)/C=C/c2ccc(O)c(OC)c2)ccc1O [curcumin],-1.79,-0.65,1.73,4.68,23.4% (active)
COc1cc(N)c(Cl)cc1C(=O)N[C@@H]1CCN(CCCOc2ccc(F)cc2)C[C@@H]1OC (racemic) [cisapride],-0.68,-0.92,1.02,2.56,-4.6%
CC(=O)OCC(=O)[C@@]1(O)[C@@H](C)C[C@H]2[C@@H]3CCC4=CC(=O)C=C[C@]4(C)[C@@]3(F)[C@@H](O)C[C@@]21C [betamethasone-acetate],-1.36,0.805,0.555,0.57,-0.935%
O=C(O[C@H]1[C@H](OC(=O)c2cccnc2)[C@@H](OC(=O)c2cccnc2)[C@H](OC(=O)c2cccnc2)[C@@H](OC(=O)c2cccnc2)[C@H]1OC(=O)c1cccnc1)c1cccnc1 [inositol-hexanicotinate],2.01,3.15,2.82,0.04,0.85%
Cc1[nH]c(=O)c(C#N)cc1-c1ccncc1 [milrinone],1.1,-2.54,-1.13,-1.41,0.27%
